Assay outcomes (PubChem)
MOR-DOR ag: OPRM1-OPRD1 heterodimerization agonism. 340,000 compounds, 0.3% hits. cells, luminescence. activation, % at 9.3 µM. P35372+P41143;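 also: 0% = vehicle-treated cells and 100% = reference agonist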
m5-HT2A agonist: mouse HTR2A agonism via beta-arrestin recruitment; P35363; CHO-K1 mHTR2A beta-arrestin complementation, luminescence; percent of 30 µM serotonin response; activation, % at 7.6 µM; 360,000 compounds, 0.66% hits; AID 624169;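 active = activation above a run cutoff, the mean activation of all tested compounds plus 3 SD, cut at about 14% in these data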;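 also: 0% = plate median of compound wells and 100% = 30 µM serotonin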
Target sequence (P35363 whole entry, looked up): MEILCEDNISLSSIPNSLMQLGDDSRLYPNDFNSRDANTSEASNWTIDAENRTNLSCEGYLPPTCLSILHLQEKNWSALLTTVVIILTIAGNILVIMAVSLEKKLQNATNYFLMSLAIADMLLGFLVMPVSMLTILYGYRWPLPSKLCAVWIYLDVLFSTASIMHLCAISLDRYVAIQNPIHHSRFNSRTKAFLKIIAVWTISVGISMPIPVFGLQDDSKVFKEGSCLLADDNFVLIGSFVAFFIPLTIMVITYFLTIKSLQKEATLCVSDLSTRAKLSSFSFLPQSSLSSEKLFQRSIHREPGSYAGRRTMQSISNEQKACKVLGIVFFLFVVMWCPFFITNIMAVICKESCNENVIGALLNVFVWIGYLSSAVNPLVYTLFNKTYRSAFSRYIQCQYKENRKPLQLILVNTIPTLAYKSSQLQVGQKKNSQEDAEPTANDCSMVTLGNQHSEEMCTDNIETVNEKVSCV
HTR5A ag: HTR5A agonism, opioid heterodimer counter-screen; P47898; HTR5A agonist assay, luminescence, cell-based; activation, % at 9.3 µM; 340,000 compounds, 0.61% hits; in the data active = activation mostly above about 9.5%, no sharp cut-off; inactive = mostly below about 7.6%;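 also: 0% = cells with vehicle only and 100% = reference agonist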
OPRM1-OPRD1 inv: inverse agonists of human mu-delta opioid receptor heterodimerization; cell-based MOR-DOR heterodimer luminescence, inverse agonism; inhibition, % at 9.3 µM; 340,000 compounds, 0.21% hits; AID 504357; in the data active = inhibition above about 22%, passing the limit was not always enough;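 also: 0% = cells with DMSO and 100% = wells without cells with DMSO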
HTR5A inv ag: inverse agonist of human HTR5A in OPRM1-OPRD1 counter-screen; P47898; HTR5A cell line, luminescence, inverse agonism; inhibition, % at 9.3 µM; 340,000 compounds, 0.083% hits; AID 504634; in the data active = inhibition mostly above about 23%, no sharp cut-off; inactive = mostly below about 18%;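 also: 0% = cells with DMSO and 100% = no-cell wells with DMSO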
HGIII-sPLA2 inh: Blocks human group III sPLA2 activity; Q9NZ20; QFRET BODIPY PC-A2 liposome hydrolysis, fluorescence; inhibition, % at 12.2 µM; 370,000 compounds, 0.56% hits; AID 743126;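 active = inhibition above mean plus 3 SD of compounds lying within the high and low control bounds, cut at about 19% in these data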;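 also: 0% = median of test compound wells and 100% = no enzyme DMSO wells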
OPRM1-D1 ag cf: confirmation of human OPRM1-OPRD1 heterodimerization agonists | shares compounds with MOR-DOR ag | 830 compounds, 45% hits | cells, MOR-DOR heterodimerization, luminescence complementation | activation, % at 9.3 µM | AID 504904;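 also: 0% = vehicle-treated cells and 100% = reference agonist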
HTR5A ag counter: activates human HTR5A in OPRM1-OPRD1 agonist counter-screen. activation, % at 9.3 µM. shares compounds with MOR-DOR ag. HTR5A agonist counterscreen, cell luminescence. 830 compounds, 8% hits; in the data active = activation above about 17%;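 also: 0% = vehicle-treated cells and 100% = reference agonist response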
Numbers without * were called inactive. Only some compounds are listed: those with a hit (about 2.2% of all), similar ones and a draw of the others. Rule as the data show it, unless noted: active = activation above about 18%; inactive = the rest.

What do the screens show for `COC(=O)c1ccc(C(=S)NCC2(N(C)C)CCCCC2)cc1`?
MOR-DOR ag: 37*; m5-HT2A agonist: -1; HTR5A ag: 6; OPRM1-OPRD1 inv: -199; HTR5A inv ag: -16; HGIII-sPLA2 inh: 7; OPRM1-D1 ag cf: 3; HTR5A ag counter: 70*

How did COc1ccccc1NS(=O)(=O)c1cccc2nsnc12 do in these assays?
MOR-DOR ag: -2; m5-HT2A agonist: -5; HTR5A ag: 1; OPRM1-OPRD1 inv: 12; HTR5A inv ag: -3; HGIII-sPLA2 inh: 7

How did CC1CCN(c2c(NCC3CCC(C(=O)N4CCCCC4)CC3)c(=O)c2=O)CC1 (stereo unspecified) do in these assays?
MOR-DOR ag: 0; m5-HT2A agonist: 7; HTR5A ag: 6; OPRM1-OPRD1 inv: 1; HTR5A inv ag: -18; HGIII-sPLA2 inh: 1

What do the screens show for `CN(C)CCCN(C(=O)c1ccc(S(=O)(=O)N2CCc3ccccc3C2)cc1)c1nc2ccc(F)cc2s1`?
MOR-DOR ag: 655*; m5-HT2A agonist: -10; HTR5A ag: 8; OPRM1-OPRD1 inv: inactive; HTR5A inv ag: -29; HGIII-sPLA2 inh: -8; OPRM1-D1 ag cf: active; HTR5A ag counter: 16

What do the screens show for `O=C(N[C@H](Cc1ccccc1)C(=O)N1CCN(c2ncccn2)CC1)[C@H]1O[C@@H](n2ccc(=O)[nH]c2=O)[C@H](O)[C@@H]1O`?
HGIII-sPLA2 inh: 3

How did COc1ccc(S[C@]2(C(=O)N3CCCC3)CC(=O)N(S(=O)(=O)c3ccc(F)cc3)[C@@H]2c2ccc(OC)cc2)cc1 do in these assays?
HGIII-sPLA2 inh: -7

Results for COC(=O)CCC(=O)N1C2=NC3=C(C(=O)N(Cc4ccc5c(c4)OCO5)C3=O)C3N(C)c4ccccc4[C@]23C[C@H]1CO (stereo partly specified) ?
HGIII-sPLA2 inh: 1

How did CCOC(=O)CC[C@@H]1CC[C@]2(CCCN(Cc3nccs3)C2)O1 do in these assays?
HGIII-sPLA2 inh: 15

How did COc1cc2nc(Nc3cccc(F)c3)nc(N)c2cc1OC do in these assays?
MOR-DOR ag: 27*; m5-HT2A agonist: -4; HTR5A ag: 3; OPRM1-OPRD1 inv: -128; HTR5A inv ag: -10; HGIII-sPLA2 inh: -6; OPRM1-D1 ag cf: -3; HTR5A ag counter: -7

What do the screens show for `Cc1ccc2[nH]cc(CCNC(=O)c3ccc4c(c3)OCO4)c2c1`?
MOR-DOR ag: -1; m5-HT2A agonist: -5; HTR5A ag: -1; OPRM1-OPRD1 inv: 3; HTR5A inv ag: 4; HGIII-sPLA2 inh: -36

What do the screens show for `CC1(C)CC(=O)N(CC(=O)N2CCN(c3cccc(Cl)c3Cl)CC2)c2ccccc2S1(=O)=O`?
HGIII-sPLA2 inh: -4

Results for CC(C)=CCN1CCN(CCC2=C(C)CCCC2(C)C)CC1CCO (stereo unspecified) ?
MOR-DOR ag: 24*; m5-HT2A agonist: -8; HTR5A ag: 3; OPRM1-OPRD1 inv: -170; HTR5A inv ag: 0; HGIII-sPLA2 inh: -6; OPRM1-D1 ag cf: 0; HTR5A ag counter: 1

What do the screens show for `COc1ccc(CNC(=O)N(C)C[C@@H]2OCc3ccccc3-c3c(n(C)c4ccccc34)C(=O)N([C@@H](C)CO)C[C@@H]2C)cc1`?
HGIII-sPLA2 inh: -9

Results for O=C1C=CC(=O)c2c(O)c(N3CCN(CCOCCO)CC3)c(Br)c(O)c21 ?
MOR-DOR ag: 25*; m5-HT2A agonist: -4; HTR5A ag: -2; OPRM1-OPRD1 inv: -123; HTR5A inv ag: 8; HGIII-sPLA2 inh: -18; OPRM1-D1 ag cf: 6; HTR5A ag counter: -4

Results for COc1cccc(-c2nc(NCc3ccco3)c3ccccc3n2)c1O ?
MOR-DOR ag: 26*; m5-HT2A agonist: -2; HTR5A ag: 8; OPRM1-OPRD1 inv: -128; HTR5A inv ag: -12; HGIII-sPLA2 inh: 2; OPRM1-D1 ag cf: 10; HTR5A ag counter: 24*

How did COC(=O)[C@]12C[C@H](CC(=O)NCCCN3CCCC3=O)C(=O)N(Cc3cccc4ccccc34)C1=C[C@H](C(C)(C)C)O[C@@H]2C do in these assays?
HGIII-sPLA2 inh: -7

How did CC(=O)n1cc(CO)c2ccccc21 do in these assays?
MOR-DOR ag: -1; m5-HT2A agonist: -2; HTR5A ag: 2; OPRM1-OPRD1 inv: 6; HTR5A inv ag: 4; HGIII-sPLA2 inh: -5

Results for O=C(C[C@H]1C/C=C\C[C@H](NC(=O)OCC2c3ccccc3-c3ccccc32)C(=O)O[C@H](c2ccccc2)CNC1=O)N[C@H](CO)Cc1ccccc1 ?
MOR-DOR ag: 239*; m5-HT2A agonist: 0; HTR5A ag: 21*; OPRM1-OPRD1 inv: inactive; HTR5A inv ag: -144; OPRM1-D1 ag cf: 7; HTR5A ag counter: 12

What do the screens show for `CCN(CC)Cc1cc(Nc2c3ccccc3nc3c4ccccc4n(C)c23)cc(CN(CC)CC)c1O`?
MOR-DOR ag: 144*; m5-HT2A agonist: -12; HTR5A ag: 2; OPRM1-OPRD1 inv: inactive; HTR5A inv ag: -7; HGIII-sPLA2 inh: 21*; OPRM1-D1 ag cf: 149*; HTR5A ag counter: -3

What do the screens show for `CN1C(=O)C[C@@](C#N)(C(=O)NCC(F)(F)F)[C@H]1c1ccccc1`?
HGIII-sPLA2 inh: -1

What do the screens show for `CCC(C)(C)C(=O)N1CCC(C(=O)NC2CCCc3ccccc32)CC1` (stereo unspecified)?
HGIII-sPLA2 inh: 0

How did COc1ccc(C(CNc2ncnc3sc(C)c(C)c23)N(C)C)cc1 (stereo unspecified) do in these assays?
MOR-DOR ag: 102*; m5-HT2A agonist: -9; HTR5A ag: 0; OPRM1-OPRD1 inv: inactive; HTR5A inv ag: -1; HGIII-sPLA2 inh: 0; OPRM1-D1 ag cf: 68*; HTR5A ag counter: -3

Results for CCCOc1c(Br)cc(C(=O)OCc2cc(=O)n3ccsc3n2)cc1OC ?
MOR-DOR ag: -3; m5-HT2A agonist: 2; HTR5A ag: 0; OPRM1-OPRD1 inv: 12; HTR5A inv ag: 17; HGIII-sPLA2 inh: 6

How did O=c1c2ccc(Cl)cc2[nH]c(=S)n1Cc1cccnc1 do in these assays?
MOR-DOR ag: 62*; m5-HT2A agonist: 4; HTR5A ag: -8; OPRM1-OPRD1 inv: -297; HTR5A inv ag: 18; HGIII-sPLA2 inh: 7; OPRM1-D1 ag cf: 54*; HTR5A ag counter: 0

What do the screens show for `O=C(CSc1ccc(Cl)cc1)Nc1ccc(-c2nc3ccccc3[nH]2)cc1`?
MOR-DOR ag: 32*; m5-HT2A agonist: 3; HTR5A ag: 13*; OPRM1-OPRD1 inv: -144; HTR5A inv ag: 4; HGIII-sPLA2 inh: 8; OPRM1-D1 ag cf: 171*; HTR5A ag counter: 6
